Compounds with a hit are over-represented: about 2.6% of the library has one in this group of screens.
SIAE inh: human SIAE inhibition, primary screen | Q9HAT2 | SIAE FP-Rh probe binding, fluorescence polarization | inhibition, % at 9.66 µM | 370,000 tested, 0.69% active | AID 1053197;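 active = inhibition above a cutoff: mean of compounds within the control limits plus 3 SD of those, cut at about 17% in these data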
PME-1 primary: blocks human protein phosphatase methylesterase 1; 320,000 tested, 0.53% active; inhibition, % at 5.9 µM; AID 2130; recombinant PME-1, FP-Rh probe fluorescence polarization; Q9Y570;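 active = inhibition above the campaign mean of all compounds plus 3 SD, cut at about 26% in these data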;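 also: competitive labeling of PME-1 active site by serine hydrolase directed probe; inhibitors block probe labeling so polarization falls and inhibition rises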
Target sequence (Q9Y570 whole entry, looked up): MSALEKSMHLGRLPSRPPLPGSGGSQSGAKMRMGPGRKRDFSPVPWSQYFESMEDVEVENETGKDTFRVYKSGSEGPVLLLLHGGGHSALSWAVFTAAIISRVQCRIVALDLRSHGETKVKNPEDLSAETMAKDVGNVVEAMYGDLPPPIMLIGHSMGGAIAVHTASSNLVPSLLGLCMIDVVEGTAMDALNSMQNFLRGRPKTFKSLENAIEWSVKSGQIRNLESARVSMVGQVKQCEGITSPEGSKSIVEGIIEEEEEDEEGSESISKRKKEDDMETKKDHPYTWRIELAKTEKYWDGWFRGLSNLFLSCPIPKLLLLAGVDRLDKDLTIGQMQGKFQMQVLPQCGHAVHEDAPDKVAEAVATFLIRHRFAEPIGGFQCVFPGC
TCR CD3 inh: blocks the human TCR-CD3 interaction | 360,000 tested, 0.37% active | TAMRA-labeled TCR probe fluorescence, biochemical | AID 651800 | inhibition, % at 9.4 µM; in the data active = inhibition above about 19%;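 also: recombinant mutant TCR 2C K166C tagged with TAMRA read by polarization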
PAD4 inh: blocks human protein arginine deiminase 4; 330,000 tested, 0.41% active; inhibition, % at 6.36 µM; recombinant PAD4, RCA probe fluorescence polarization;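 active = percent inhibition above a cutoff equal to the mean of all tested compounds plus 3 SD, cut at about 15% in these data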
PRMT1 inh: PRMT1 (human) inhibition, primary screen; Q99873; recombinant PRMT1, activity-based probe fluorescence polarization; inhibition, % at 2.79 µM; 370,000 tested, 1.3% active;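 active = inhibition above about 21% made by adding two undisclosed values, limit read from the data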
Target sequence (Q99873 whole entry, looked up): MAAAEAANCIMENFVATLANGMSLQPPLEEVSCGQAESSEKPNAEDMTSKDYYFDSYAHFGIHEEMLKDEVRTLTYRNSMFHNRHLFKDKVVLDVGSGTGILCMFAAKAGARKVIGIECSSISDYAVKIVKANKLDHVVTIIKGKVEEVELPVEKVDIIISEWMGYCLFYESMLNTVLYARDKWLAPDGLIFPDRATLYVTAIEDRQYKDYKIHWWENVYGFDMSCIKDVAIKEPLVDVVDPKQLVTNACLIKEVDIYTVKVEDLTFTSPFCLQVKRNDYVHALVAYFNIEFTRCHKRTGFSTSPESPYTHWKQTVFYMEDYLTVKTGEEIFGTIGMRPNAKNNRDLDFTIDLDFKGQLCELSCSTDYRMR
Fam108B inh: Fam108B inhibition, counter-screen for RBBP9 inhibitors; recombinant Fam108B, FP-Rh probe fluorescence polarization; inhibition, % at 9.51 µM; 300,000 tested, 0.33% active; AID 1947;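 active = inhibition above the screen mean inhibition plus 3 SD, computed separately per campaign, cut at about 18% in these data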;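 also: inhibitors lower polarization as less probe binds the enzyme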
Fam108b inh conf: Fam108b (mouse) hydrolase inhibition, confirmation assay | 930 tested, 44% active | inhibition, % at 9.51 µM | shares compounds with Fam108B inh | AID 1978 | recombinant Fam108b, FP-Rh probe fluorescence polarization;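 active = inhibition above a limit from the primary screen, the mean over all compounds plus 3 SD, cut at about 19% in these data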;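 also: inhibitors free the probe so polarization falls as inhibition rises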
Fam108b ABPP HTS: inhibits mouse Fam108b in gel-based ABPP. shares compounds with Fam108B inh. recombinant Fam108b, fluorophosphonate probe. inhibition, % at 20 µM. 260 tested, 44% active. AID 588649; in the data active = inhibition above about 40%
PAD4 FP conf: PAD4 (human) inhibition, confirmed | recombinant PAD4, RCA probe fluorescence polarization | inhibition, % at 6.36 µM | 1,200 tested, 28% active | shares compounds with PAD4 inh;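 active = mean inhibition across replicates above the hit cutoff set by the earlier primary screen, cut at about 15% in these data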;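 also: inhibitors block active-site labeling by the probe so polarization falls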
Large screens that a line does not name were inactive (follow-up assays come after a bar, where shown).

Cc1c(O)ccc(C=NNc2nc(-c3cccnc3)nc3ccccc23)c1O	none (no result: SIAE inh, PME-1 primary, TCR CD3 inh, PAD4 inh, PRMT1 inh, Fam108B inh) | Fam108b ABPP HTS 60
Cn1c(SC2CCCC2)nnc1-c1ccco1	none (no result: PME-1 primary, TCR CD3 inh, PAD4 inh, Fam108B inh)
COC(=O)Nc1nnc(-c2ccco2)s1	none
COc1ccc(OC)c(/C=N/NC(=O)c2cc3c(OC)c(OC)ccc3[nH]2)c1	PME-1 primary 31, Fam108B inh 19 | Fam108b inh conf inactive
CC(C)N(C(=O)Nc1ccc2nsnc2c1)C(C)C	PME-1 primary 32, PAD4 inh 78, PRMT1 inh 25, Fam108B inh 55 | Fam108b inh conf 33 | Fam108b ABPP HTS inactive | PAD4 FP conf inactive
NS(=O)(=O)c1ccc(NC2=CC(=O)C(=O)c3ccccc32)cc1	PAD4 inh 28, Fam108B inh 20 | Fam108b inh conf 32 | Fam108b ABPP HTS inactive | PAD4 FP conf 62
COc1ccc(-c2cc(C(=O)N/N=C/C(C)=C\c3ccco3)[nH]n2)cc1	none (no result: PME-1 primary, TCR CD3 inh, PAD4 inh, Fam108B inh)
CCC(=O)NCC[C@@H]1CCc2ccc3c(c21)CCO3	none (no result: PME-1 primary, TCR CD3 inh, PAD4 inh, Fam108B inh)
S=C(Nc1ccccc1)OCCN1CCCC12CCC(c1ccccc1)CC2 (stereo not given)	none (no result: PME-1 primary, TCR CD3 inh, PAD4 inh, Fam108B inh)
O=[N+]([O-])c1ccc(NN=Cc2c[nH]c3ccccc23)c(S(=O)(=O)Nc2ccc(Cl)cc2)c1	none (no result: SIAE inh, PME-1 primary, TCR CD3 inh, PAD4 inh, PRMT1 inh, Fam108B inh) | Fam108b ABPP HTS 90
C/C(=N\Nc1ccc(S(=O)(=O)Nc2ccc(Cl)cc2)cc1[N+](=O)[O-])c1ccc(N2CCOCC2)cc1	SIAE inh 24, Fam108B inh 35 | Fam108b inh conf inactive
Cc1cccc(NC(=O)/C(C#N)=C/c2ccc(F)cc2)n1	Fam108B inh 38 | Fam108b inh conf inactive
OC(CCN1CCCCC1)(c1ccccc1)C1CC2C=CC1C2 (stereo not given)	none (no result: PME-1 primary, TCR CD3 inh, PAD4 inh, Fam108B inh)
c1ccc(CCn2nnc(-c3ccc(N4CCOCC4)cc3)n2)cc1	none (no result: PME-1 primary, TCR CD3 inh, PAD4 inh, Fam108B inh)
COC(=O)C1CN(Cc2cn(Cc3ccc(Cl)cc3)nn2)CCS(=O)(=O)N1Cc1ccc(F)cc1 (stereo not given)	none (no result: PME-1 primary, TCR CD3 inh, PAD4 inh, Fam108B inh)
CCC[C@H]1[C@@H](NC(=O)c2ccc(N(C)C)cc2)CC[C@@]23CCCN2C(=O)CCC[C@@H]13	none (no result: PME-1 primary, TCR CD3 inh, PAD4 inh, Fam108B inh)
CC1(C)CC(=O)C2=C(C1)NC1=C(C(=O)c3ccccc31)C2c1cc([N+](=O)[O-])ccc1O (stereo not given)	Fam108B inh 21 | Fam108b inh conf inactive
Cc1cccc(NC(=O)CN2C(=O)CCSc3ccccc32)c1C	none (no result: PME-1 primary, TCR CD3 inh, PAD4 inh, Fam108B inh)
CCOc1ccc2[nH]c(C(=O)N/N=C/c3ccccc3OC)cc2c1	Fam108B inh 21 | Fam108b inh conf inactive
CC(=O)C1C(=O)c2c(cccc2[N+](=O)[O-])C1=Nc1ccc(S(N)(=O)=O)cc1 (stereo not given)	PME-1 primary 26, Fam108B inh 20 | Fam108b inh conf 22
CCN(CC)C(=O)CNc1nnnn1-c1ccccc1	none (no result: PME-1 primary, TCR CD3 inh, PAD4 inh, Fam108B inh)
CCCCCCCCCCCCCCCC[n+]1ccc(/C=N/O)cc1	SIAE inh 68, PME-1 primary 56, Fam108B inh 41 | Fam108b inh conf 44
O=C1C=C(N2CCCCC2)c2ccccc2C1=O	PME-1 primary 40, PAD4 inh 65, Fam108B inh 69 | Fam108b inh conf 82 | Fam108b ABPP HTS inactive | PAD4 FP conf 61
O=[N+]([O-])c1ccc(O)c(C=NNC(=S)Nc2ccc(Cl)cc2Cl)c1	none (no result: SIAE inh, PME-1 primary, TCR CD3 inh, PAD4 inh, PRMT1 inh, Fam108B inh) | Fam108b ABPP HTS inactive
Oc1ccc(Cl)cc1C=Nc1ccccc1Br	none
COC(=O)CCc1nc2ccccc2[nH]c1=O	none
Cc1sc2nc(COC(=O)CNC(=O)c3ccc(F)cc3Cl)[nH]c(=O)c2c1C	none (no result: PME-1 primary, TCR CD3 inh, PAD4 inh, Fam108B inh)
COc1ccc(NS(=O)(=O)c2ccc(N/N=C(\C)c3ccncc3)c([N+](=O)[O-])c2)cc1	PME-1 primary 28, Fam108B inh 23 | Fam108b inh conf inactive
O=[N+]([O-])c1ccc(N/N=C/c2c[nH]c3ccccc23)c(S(=O)(=O)Nc2ccc(Cl)cc2)c1	Fam108B inh 38 | Fam108b inh conf active
O=C(NCCc1ccccc1)c1ccc2c(c1)N(Cc1ccccc1)C(=O)CS2=O (stereo not given)	none
CC(=O)Nc1ccc(C(=O)OCC(=O)Nc2ccccc2Sc2ccccc2)cc1	none
CCCCNc1c2c3c(cccc3n(C)c1=O)C(=O)c1ccccc1-2	PME-1 primary 75, PAD4 inh 90, Fam108B inh 45 (no result: SIAE inh, TCR CD3 inh, PRMT1 inh) | Fam108b inh conf 49 | Fam108b ABPP HTS inactive | PAD4 FP conf 81
O=C1Nc2ccc(Br)cc2C12NNc1ccccc1O2 (stereo not given)	PME-1 primary 38, Fam108B inh 21 | Fam108b inh conf inactive
CC(=O)Oc1ccc(N2C(=O)CCC2=O)cc1	none
COc1ccc2cc(-c3cccc4[nH]cc(C)c34)ccc2c1	none (no result: PME-1 primary, TCR CD3 inh, PAD4 inh, Fam108B inh)
CC(=O)Oc1ccc2c(c1)Oc1cc(OC(C)=O)ccc1C21OC(=O)c2ccccc21	PME-1 primary 121, PAD4 inh 99, Fam108B inh 107 (no result: SIAE inh, TCR CD3 inh, PRMT1 inh) | Fam108b inh conf 145 | Fam108b ABPP HTS inactive | PAD4 FP conf 128
Cc1ccc(NNC2CC(=O)N(c3cccc(Cl)c3)C2=O)cc1 (stereo not given)	none (no result: PME-1 primary, PAD4 inh, Fam108B inh)
Cc1ccsc1C=Nc1ccc(O)cc1	PME-1 primary 55, PAD4 inh 30, Fam108B inh 42 (no result: SIAE inh, TCR CD3 inh, PRMT1 inh) | Fam108b inh conf inactive | PAD4 FP conf inactive
Cc1ccc(S(=O)(=O)N(C(=O)c2ccncc2)c2ccc(OC(=O)c3ccncc3)c3ccccc23)c(C)c1	none (no result: SIAE inh, TCR CD3 inh, PRMT1 inh)
COc1ccc(OC)c(-c2c3cc(O)c(=O)cc-3oc3cc(O)c(O)cc23)c1	PME-1 primary 59, PAD4 inh 55, Fam108B inh 73 (no result: SIAE inh, TCR CD3 inh, PRMT1 inh) | Fam108b inh conf 110 | PAD4 FP conf active
O=[N+]([O-])c1ccccc1/C=C/C=N/Nc1ccc(S(=O)(=O)Nc2ccc(Cl)cc2)cc1[N+](=O)[O-]	SIAE inh 43, PME-1 primary 40, Fam108B inh 60 | Fam108b inh conf inactive
CCC(=O)NC(=S)Nc1ccc(NC(=O)c2ccc([N+](=O)[O-])cc2Cl)cc1	Fam108B inh 34 | Fam108b inh conf inactive
CCOC(=O)c1sc2ccc(S(=O)(=O)N3CCOCC3)cc2c1N	none
COc1cc2cc(C(=O)NN=Cc3ccccc3Cl)[nH]c2cc1OC	none (no result: SIAE inh, PME-1 primary, TCR CD3 inh, PAD4 inh, PRMT1 inh, Fam108B inh) | Fam108b ABPP HTS 50
O=[N+]([O-])c1cc(Cl)cc(C=NNC(=S)Nc2cc(S(=O)(=O)N3CCOCC3)ccc2Cl)c1O	none (no result: SIAE inh, PME-1 primary, TCR CD3 inh, PAD4 inh, PRMT1 inh, Fam108B inh) | Fam108b ABPP HTS inactive
COc1cccc(CNC(=O)C2CCN(c3nc(OC)nc(OC)n3)CC2)c1	none (no result: PME-1 primary, TCR CD3 inh, PAD4 inh, Fam108B inh)

Bioassay records: PubChem BioAssay, The Scripps Research Institute Molecular Screening Center
